Reference: publication PMC5540273 (PLoS ONE, 2017)

Columns and labels:
Conditions in all cases: concentration: 1 μM, replicates: in singlicate; n = 1
CAMK2D = test system: CAMK2D
CAMK2G = test system: CAMK2G
CAMK4 = test system: CAMK4
CAMKK1 = test system: CAMKK1
CAMKK2 = test system: CAMKK2
CASK = test system: CASK
CDC2L1 = test system: T1, CDC2L1
T1 construct: gene CDK11B

CDC2L2 = test system: CDC2L2
CDC2L5 = test system: T2, CDC2L5
T2 construct: gene CDK13

CDK11 = test system: T3, CDK11
T3 construct: gene CDK19

CDK2 = test system: CDK2
CDK3 = test system: CDK3
CDK4-cyclinD1 = test system: CDK4-cyclinD1
CDK4-cyclinD3 = test system: CDK4-cyclinD3
CDK4 = test system: CDK4
CDK5 = test system: CDK5
CDK7 = test system: CDK7
CDK8 = test system: CDK8
CDK9 = test system: CDK9
CDKL1 = test system: CDKL1
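Note: KINOMEscan kinase panel screen.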

| SMILES | %Inh (CAMK2D) [%] | %Inh (CAMK2G) [%] | %Inh (CAMK4) [%] | %Inh (CAMKK1) [%] | %Inh (CAMKK2) [%] | %Inh (CASK) [%] | %Inh (CDC2L1) [%] | %Inh (CDC2L2) [%] | %Inh (CDC2L5) [%] | %Inh (CDK11) [%] | %Inh (CDK2) [%] | %Inh (CDK3) [%] | %Inh (CDK4-cyclinD1) [%] | %Inh (CDK4-cyclinD3) [%] | %Inh (CDK4) [%] | %Inh (CDK5) [%] | %Inh (CDK7) [%] | %Inh (CDK8) [%] | %Inh (CDK9) [%] | %Inh (CDKL1) [%] |
| --- | --- | --- | --- | --- | --- | --- | --- | --- | --- | --- | --- | --- | --- | --- | --- | --- | --- | --- | --- | --- |
| Cn1ccc2ncnc(Nc3ccc(Oc4cccc(Cl)c4)c(Cl)c3)c21 | 5 | 8 | 0 | 11 | 9 | 9 | 22 | 5 | 13 | 5 | 0 | 0 | 0 | 0 | 0 | 21 | 14 | 22 | 15 | 10 |
| Fc1cccc(COc2ccc(Nc3ncnc4sc(-c5ccc[nH]5)cc34)cc2Cl)c1 [GW707818] | 7 | 0 | 5 | 0 | 16 | 15 | 20 | 15 | 0 | 5 | 0 | 10 | 0 | 11 | 17 | 0 | 0 | 31 | 14 | 6 |
| CSc1ccc(NC2=C(c3ccccc3Cl)C(=O)NC2=O)cc1 [SB-342411] | 28 | 36 | 0 | 5 | 25 | 26 | 0 | 0 | 0 | 0 | 10 | 26 | 61 | 30 | 0 | 0 | 43 | 7 | 0 | 13 |
| COC(=O)c1cccc(NC(=O)NCCNc2ccnc(Nc3ccc(F)cc3)n2)c1 [GSK1379883] | 0 | 17 | 0 | 11 | 6 | 0 | 0 | 20 | 0 | 16 | 0 | 2 | 0 | 0 | 34 | 0 | 0 | 8 | 0 | 3 |
| Fc1ccc(-c2ncn(CCCNCc3ccccc3)c2-c2ccncc2)cc1 | 0 | 0 | 4 | 0 | 0 | 27 | 0 | 0 | 18 | 0 | 0 | 7 | 0 | 13 | 0 | 4 | 27 | 0 | 0 | 0 |
